# Platelet DG rel: inhibitors of platelet dense granule secretion, primary screen, cell-based, MLPCN, human platelets. human platelet-rich plasma, SFLLRN dense granule ATP release, luminescence. 0.22% of 300,000 active. inhibition, %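 (compounds screened at 7.5 µM in platelet-rich plasma)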;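 active = mean replicate score, as percent of positive control, at or above 50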
# PolyA inhibitor: polyadenylation inhibitors in yeast reporter cells, primary screen, luminescence, S. cerevisiae | S. cerevisiae SKY197-pL101 polyadenylation reporter, beta-gal luminescence; efflux-impaired pdr1/pdr3 knockout yeast; score 100 = 6 SD above DMSO | activity score, % at 12 µM | 0.02% of 300,000 active | AID 1875, 2009;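 active = lowest replicate activity score at least 50, where 100 means six control SD above control mean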;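 note: yeast exposed to compound for 9 h at 30 °C; higher score means more reporter readthrough which indicates perturbed polyadenylation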
# AHR act: AHR activators, primary screen, cell-based, luminescence, luciferase reporter, human; Aryl hydrocarbon receptor (Homo sapiens), P35869; activation, % at 5 µM; AHR-responsive luciferase reporter cells; 2.5% of 320,000 active; in the data active = activation above about 47%;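 note: 0% = vehicle wells and 100% = reference agonist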
# Target sequence (P35869 whole entry, looked up): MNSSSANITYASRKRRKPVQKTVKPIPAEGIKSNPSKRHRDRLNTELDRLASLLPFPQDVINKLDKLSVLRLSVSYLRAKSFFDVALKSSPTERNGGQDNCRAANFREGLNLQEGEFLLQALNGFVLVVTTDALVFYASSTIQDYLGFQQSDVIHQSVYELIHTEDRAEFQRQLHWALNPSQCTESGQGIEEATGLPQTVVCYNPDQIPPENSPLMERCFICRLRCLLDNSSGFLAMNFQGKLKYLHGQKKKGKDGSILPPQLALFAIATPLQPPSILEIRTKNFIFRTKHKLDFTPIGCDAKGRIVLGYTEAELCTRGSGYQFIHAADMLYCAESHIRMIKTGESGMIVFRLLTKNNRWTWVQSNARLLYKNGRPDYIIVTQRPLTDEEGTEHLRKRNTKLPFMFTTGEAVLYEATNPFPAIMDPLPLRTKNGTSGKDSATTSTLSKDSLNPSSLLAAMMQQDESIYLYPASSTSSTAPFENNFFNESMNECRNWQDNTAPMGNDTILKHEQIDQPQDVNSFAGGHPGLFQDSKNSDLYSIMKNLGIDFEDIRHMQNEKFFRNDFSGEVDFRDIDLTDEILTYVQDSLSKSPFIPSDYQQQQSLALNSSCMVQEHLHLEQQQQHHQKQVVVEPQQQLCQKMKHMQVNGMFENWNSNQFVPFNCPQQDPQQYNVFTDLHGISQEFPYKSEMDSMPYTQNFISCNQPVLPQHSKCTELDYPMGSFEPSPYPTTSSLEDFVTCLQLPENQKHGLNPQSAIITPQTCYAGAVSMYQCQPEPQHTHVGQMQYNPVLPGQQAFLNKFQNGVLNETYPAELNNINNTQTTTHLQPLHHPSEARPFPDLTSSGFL
# pCIP destab: p/CIP-EGFP fusion destabilizers, primary screen, fluorescence, F442A cells. Q05BA5. 16 h. decrease of EGFP signal, % at 10 µM. 0.01% of 290,000 active. AID 1984, 2009;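 active = EGFP signal decrease of at least 30% at 10 µM or well 3 SD below plate mean, unless failing retest; inactive = the rest, including hits failing retest or dose response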
# HIF act: HIF pathway transcriptional activators, primary screen, cell-based, U2OS HRE-luciferase, luminescence; activation, % at 7.5 µM (by protocol); U2OS HRE-luciferase reporter; normalized: DMSO 0%, desferrioxamine 100%; AID 1910, 2009; 0.32% of 300,000 active;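 active = mean activation of at least 10% of the iron chelator positive control signal, with at least half of replicates also reaching 10%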
# * marks the source's active call; other numbers are inactive results; ? = inconclusive; . = not tested or not shown. Rows were chosen to be rich in hits. Some 2.8% of all compounds tested hit in one or more screens of this group.
SMILES,Platelet DG rel,PolyA inhibitor,AHR act,pCIP destab,HIF act
Cc1cc(C)n2nc(C(=O)NCCc3ccccc3)nc2n1,5,-5,28,-6,2
Cc1cc(N/N=C/c2ccc(O)cc2O)nc(-c2ccccc2O)n1,-8,4,12,22,21*
COc1cccc(NC(=O)CN2CCN(C(=O)c3ccco3)CC2)c1,-4,8,0,-2,0
C(=C\c1nc(N2CCCCCC2)c2ccccc2n1)/c1ccccc1,12,-6,78*,-7,0
O=C(CSc1nnc2ccc(-c3cccnc3)nn12)Nc1ccc(F)cc1F,-1,-12,79*,9,-1
C=CCNC(=O)C1CC(=O)N(c2ccc(OCC(=O)N3CCCC3)cc2)C1 (centres undefined),4,-2,0,-16,1
O=C(Nc1ccc2c(c1)OCO2)N1CCOCC1,-4,?,44,-10,6
Cc1ccccc1Nc1nc(-c2sc(NC(=O)c3ccccc3)nc2C)cs1,5,-7,62*,-2,1
CCCCC(=O)N1CCN(c2nc3ccc(F)cc3s2)CC1,6,-8,0,-8,9.8*
c1ccc(-c2nnc(NC3=NCCC3)o2)cc1,-4,26,9,3,-3
Cc1ccc(S(=O)(=O)NC2=C(N3CCN(c4ccccc4F)CC3)C(=O)c3ccccc3C2=O)cc1,4,-2,7,-18,1
O=C(NC(=S)Nc1ccccc1N1CCCC1)c1cccs1,0,9,51*,-3,0
Cc1nnc(SCC(=O)NNC(=O)COc2ccc(Cl)cc2)n1C,0,-1,2,9,0
O=C(Nc1nc(NC(=O)c2ccco2)n(-c2ccccc2)n1)c1ccccc1,-2,-9,4,-7,12*
COc1ccc2c(c1)C1=NN(/C(C)=C/C(C)=O)C(c3cccc(F)c3)C1CC2 (centres undefined),1,-16,97*,-11,0
COc1ccc(NC(=O)c2ccc(NC(=O)CN3CCC(C(N)=O)CC3)cc2)cc1,.,.,-2,.,.
C=CCNC(=O)/C(=C/c1cn(-c2ccccc2)nc1-c1cccc([N+](=O)[O-])c1)NC(=O)c1ccccc1,-15,8,14,-1,230*
COc1ccc2c(c1)sc1nc(-c3ccccc3)cn12,54*,-24,57*,-10,-4
NC1=NS(=O)(=O)NC1c1cccc(Cl)c1 (centres undefined),16,14,1,-10,0
COc1cc(C2C(C#N)=C(C)NC3=C2C(=O)c2ccccc23)cc(OC)c1OC (centres undefined),.,.,113*,-8,.
Oc1ccc(/C=N/Nc2ccc3ccccc3c2)c(O)c1,-11,2,61*,-1,1
O=C(c1cc(=O)[nH]c2ccccc12)N(Cc1nnc(-c2ccccc2Cl)o1)C1CC1,4,-7,8,.,-1
Cc1nc(=S)c2c([nH]1)-c1ccccc1CC21CCCCC1,0,6,1,2,0
COc1cc2cc(CN(Cc3cccs3)C(=S)Nc3cccc(C)c3)c(=O)[nH]c2cc1OC,6,-4,31,-15,0
Cc1cc(C)nc(Sc2ncnc(N)c2[N+](=O)[O-])n1,1,-14,4,-11,11*
SMILES,Platelet DG rel,PolyA inhibitor,AHR act,pCIP destab,HIF act
OCCNc1nc(Nc2ccc(Br)cc2)nc2ccccc12,5,9,6,7,1
N/C(=N\OC(=O)c1ccc([N+](=O)[O-])cc1)c1cccnc1,8,-12,-2,4,1
O=C1c2cccc3cccc(c23)C(=O)N1CCN1CCN(C(=S)Nc2ccc(F)cc2)CC1,-17,-3,106*,-2,0
CCOc1ccc(NC(=O)Nc2cccnc2)cc1,28,-9,61*,-3,3
CS(=O)(=O)c1ccc2nc(NC(=O)CCC(=O)c3cccs3)sc2c1,-33,4,52*,10,1
COC(=O)N/N=C/c1cn(Cc2ccccc2F)c2ccccc12,-3,2,58*,3,0
Cc1cccc(/C=N/NC(=O)c2ccc3c(c2)OCCO3)c1O,38,14,-1,-5,28*
COc1cc(CNCCO)cc(Cl)c1OCc1ccc(Cl)cc1Cl,-3,-12,1,-9,0
CC(C)c1ccc(CNc2ccc3c(c2)ncn3C)cc1,-3,-3,63*,3,2
CCCn1c(SCC(=O)Nc2cccnc2Cl)n[nH]c1=O,.,.,-1,.,.
O=C(Nc1ccc(OC(F)(F)F)cc1)c1cnc2n(c1=O)CCS2,-6,18,67*,-1,2
CC(NC(=O)COC(=O)c1ccccc1F)C1CC2CCC1C2 (centres undefined),.,.,0,.,.
COc1ccccc1/C=C/C(=O)Nc1nc(N)n(-c2ccccc2)n1,9,-2,78*,5,-1
CNC(=S)N/N=C/c1ccccc1Cl,-3,12,60*,-1,0
Cc1cccc(N(C(=O)c2nsc(Cl)c2Cl)C(C(=O)NC2CCCC2)c2ccc(O)cc2)c1 (centres undefined),7,17,7,1,0
Cc1c(C(=O)Nc2nc3ccccc3[nH]2)oc2ccc(Br)cc12,-11,-10,29,2,1
O=[N+]([O-])c1ccc(O)c(Nc2ncnc3ccc(Br)cc23)c1,-5,-19,75*,-10,0
Cc1nc2cc(NC(=O)CCS(=O)(=O)c3ccccc3)ccc2s1,5,-7,17,-20,2
CCOC(=O)c1cc2cc(OC)ccc2nc1C,66*,-3,0,-1,0
CCSc1nnc(NC(=O)c2csc(C)c2)s1,3,-11,-1,-5,3
Cc1cccc(NCc2nc3ccccc3n2C)c1,1,-17,47*,-10,2
Cc1cccc(NS(=O)(=O)c2ccc(C(=O)N3CCC3)cc2)c1C,2,0,0,.,0
Cc1ccc(-n2[nH]c3c4c(ccc3c2=O)C(=O)c2ccccc2C4=O)cc1,1,23,0,11,0
CCC(CC)NC(=O)Cc1ccccc1OC,-1,10,1,-2,0
Cc1n[nH]c(=S)n1/N=C/c1ccccc1OCc1ccc(Cl)cc1Cl,0,5,49*,1,0
OCCCNc1nc(-c2ccc(Cl)cc2)nnc1-c1ccccc1,22,16,64*,-10,1
Cc1oc(-c2ccc(Cl)cc2)nc1CS(=O)CC(=O)NCc1ccc2c(c1)OCO2 (centres undefined),0,-1,6,4,0
CCOc1ccccc1NC(=O)c1sc2ncn(CC(=O)N3CCOCC3)c(=O)c2c1C,3,-2,55*,-7,0
Cc1ccc(/C=N/NC(=O)c2cccc(S(=O)(=O)Nc3ccccc3Cl)c2)s1,6,-11,53*,-11,0
COc1cc(OC)cc(C(=O)NNC(=O)c2ccccn2)c1,-3,1,4,5,2
